# Source: PubChem BioAssay
# Inconclusive results are not listed. Calls of active or inactive are those of the source.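 Rule for the calls, unless noted: active = normalized viability below 100% at a tested concentration; inactive = the rest.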
# Columns and labels:
# [1] = growth inhibition of DIPG glioma cells, dose response, cell-based, SU-DIPG-XVII, MIPE5.0, CellTiter-Glo, qHTS (AID 1347060; cut-off not given, nearly all actives have AC50 up to about 26 µM;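 for AC50: cells exposed to compound for 48 hours before viability readout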); details: SU-DIPG-XVII viability, CellTiter-Glo ATP luminescence
# [2] = growth inhibition of DIPG glioma cells, dose response, cell-based, SU-DIPG-XIII, MIPE4.0, CellTiter-Glo, qHTS (AID 1347061; cut-off not given, nearly all actives have AC50 up to about 37 µM;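 note: cells exposed to compound for 48 hours before readout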); details: SU-DIPG-XIII viability, CellTiter-Glo ATP luminescence
# [3] = growth inhibition of DIPG glioma cells, dose response, cell-based, JHH-DIPG-1, MIPE4.0, CellTiter-Glo, qHTS (AID 1347062; cut-off not given, nearly all actives have AC50 up to about 27 µM;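 for AC50: cells exposed to compound for two days before readout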); details: JHH-DIPG-1 viability, CellTiter-Glo ATP luminescence
# [4] = growth inhibition of DIPG glioma cells, dose response, cell-based, SU-DIPG-IV, MIPE4.0, CellTiter-Glo, qHTS (AID 1347063; cut-off not given, nearly all actives have AC50 up to about 30 µM;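 note: compound exposure lasted 48 hours before the viability readout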); details: SU-DIPG-IV viability, CellTiter-Glo ATP luminescence
# [5] = growth inhibition of DIPG glioma cells, dose response, cell-based, SU-DIPG-XIII, MIPE5.0, CellTiter-Glo, qHTS (AID 1347064; cut-off not given, nearly all actives have AC50 up to about 23 µM;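 for AC50: cells exposed to compound for 48 hours before the viability read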); details: SU-DIPG-XIII viability, CellTiter-Glo ATP luminescence
# [6] = viability loss in pontine glioma line – cell-based, SU-DIPG-XXV, MIPE5.0, CellTiter-Glo, qHTS, dose response (AID 1347065; cut-off not given, nearly all actives have AC50 up to about 26 µM;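 note: cells exposed to compound for 48 hours before ATP readout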); details: CellTiter-Glo ATP luminescence
# [7] = SU-DIPG-VI glioma cell viability, MIPE4.0 library, CellTiter-Glo luminescence, qHTS (AID 1347066; cut-off not given, nearly all actives have AC50 up to about 30 µM;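 note: cells exposed to compound for 48 hours before readout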); details: CellTiter-Glo ATP luminescence
# [8] = JHH-DIPG-1 glioma cell viability, MIPE5.0 library, CellTiter-Glo luminescence, qHTS (AID 1347067; cut-off not given, nearly all actives have AC50 up to about 26 µM;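 note: cells exposed to compound for 48 hours before readout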); details: JHH-DIPG-1 glioma viability, CellTiter-Glo ATP luminescence
# [9] = SU-DIPG-XXV glioma cell viability, MIPE5.0 library, qHTS (AID 1347068; cut-off not given, nearly all actives have IC50 up to about 30 µM;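 for IC50: cells exposed to compound for 48 hours before viability readout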)
# [10] = sensitizers of A549 cells to miR-34 induction, primary screen, imaging, A549 dox-inducible miR-34, nuclei and caspase counts (AID 1347080;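 active = compounds whose cell count with miR-34 switched on is under 0.7 times the count with it off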); details: A549 miR-34 inducible, Hoechst nuclei count, 48 h
# [11] = modifiers of HSF1 nuclear foci, imaging, Selleck Cancer Library (AID 1347162; in the data active = plate-normalised HSF1 focus index below about 0.46); details: human cells, at 10 µM; SSMD: measured here: HSF1 foci SSMD mean; cell count: measured here: cell number; plate-normalised HSF1 focus index: stronger effect = lower value
# [12] = survival rescue of mitochondrial mutant cells in low glucose, primary screen, MELAS cybrids, Rieske KO mouse fibroblasts, CellTiter-Glo (AID 1508586;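 active = mean z-score across replicates of 1.96 or higher in either the MELAS or the Rieske mutant cell line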;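 note: z relative to plate mean and SD of compound and empty wells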)
# [13] = ovarian cancer cell viability with rucaparib, profiling panel, oncology-focused library, rucaparib conditional (AID 1508598); details: patient-derived ovarian cancer cells, CellTiter-Glo viability, 144 h, stronger effect = lower value
compound,measurement,setting,value
COc1ccc2c(OCc3nnc4ccc(-c5ccccc5)nn34)ccnc2c1,outcome,[1],inactive
same,outcome,[2],inactive
same,outcome,[3],inactive
same,outcome,[4],inactive
same,outcome,[5],inactive
same,outcome,[6],inactive
same,outcome,[7],inactive
same,outcome,[8],inactive
same,outcome,[9],inactive
Cn1cc(C[C@@H](N)C(=O)O)c2ccccc21,outcome,[1],inactive
same,outcome,[2],inactive
same,outcome,[3],inactive
same,outcome,[4],inactive
same,outcome,[5],inactive
same,outcome,[6],inactive
same,outcome,[7],inactive
same,outcome,[8],inactive
same,outcome,[9],inactive
O=C1NC(O)CCN1[C@@H]1O[C@H](CO)[C@@H](O)[C@H]1O (stereo partly specified),outcome,[1],inactive
same,outcome,[2],inactive
same,outcome,[3],inactive
same,outcome,[4],inactive
same,outcome,[5],inactive
same,outcome,[6],inactive
same,outcome,[7],inactive
same,outcome,[8],inactive
same,outcome,[9],inactive
Nc1cc(C(F)(F)F)c(-c2cc(N3CCOCC3)nc(N3CCOCC3)n2)cn1,AC50,[1],2.95 µM (active)
same,AC50,[2],6.62 µM (active)
same,AC50,[3],2.09 µM (active)
same,AC50,[4],0.332 µM (active)
same,AC50,[5],2.95 µM (active)
same,AC50,[6],0.934 µM (active)
same,AC50,[7],1.48 µM (active)
same,AC50,[8],1.48 µM (active)
same,IC50,[9],3.72 µM (active)
same,fold change,"[10]; stronger effect = lower value, cell number ratio, induced over uninduced",0.829 (inactive)
same,fold change,[10]; measured here: relative caspase fold change +Dox/-Dox,1.1
same,cell count,"[10]; measured here: total cells with miR-34 induction, stronger effect = lower value",1500
same,cell count,[10]; measured here: total cells without miR-34 induction,1810
same,SSMD,[11],-2.85
same,cell count,[11],7440
same,plate-normalised HSF1 focus index,[11],0.897 (inactive)
same,z-score,"[12]; MELAS cybrid survival, CellTiter-Glo 48 h, stronger effect = higher value",2.94 (active)
same,z-score,"[12]; Rieske KO mouse fibroblast survival, CellTiter-Glo 72 h",-2.21
same,viability,"[13]; at 0.000305 µM, OCI-C5x cells, with rucaparib 10 µM, 100% = cells with rucaparib alone",103% (inactive)
same,viability,"[13]; at 0.000305 µM, OCI-C5x cells, without rucaparib",125% (inactive)
same,viability,"[13]; at 0.000305 µM, OCI-P5x cells, with rucaparib 20 µM, 100% = cells with rucaparib alone",104% (inactive)
same,viability,"[13]; at 0.000305 µM, OCI-P5x cells, without rucaparib",106% (inactive)
same,viability,"[13]; at 0.00122 µM, OCI-C5x cells, with rucaparib 10 µM, 100% = cells with rucaparib alone",103% (inactive)
same,viability,"[13]; at 0.00122 µM, OCI-C5x cells, without rucaparib",120% (inactive)
same,viability,"[13]; at 0.00122 µM, OCI-P5x cells, with rucaparib 20 µM, 100% = cells with rucaparib alone",98.2% (active)
same,viability,"[13]; at 0.00122 µM, OCI-P5x cells, without rucaparib",114% (inactive)
same,viability,"[13]; at 0.00488 µM, OCI-C5x cells, with rucaparib 10 µM, 100% = cells with rucaparib alone",112% (inactive)
same,viability,"[13]; at 0.00488 µM, OCI-C5x cells, without rucaparib",141% (inactive)
same,viability,"[13]; at 0.00488 µM, OCI-P5x cells, with rucaparib 20 µM, 100% = cells with rucaparib alone",103% (inactive)
same,viability,"[13]; at 0.00488 µM, OCI-P5x cells, without rucaparib",107% (inactive)
same,viability,"[13]; at 0.0195 µM, OCI-C5x cells, with rucaparib 10 µM, 100% = cells with rucaparib alone",104% (inactive)
same,viability,"[13]; at 0.0195 µM, OCI-C5x cells, without rucaparib",117% (inactive)
same,viability,"[13]; at 0.0195 µM, OCI-P5x cells, with rucaparib 20 µM, 100% = cells with rucaparib alone",100% (inactive)
same,viability,"[13]; at 0.0195 µM, OCI-P5x cells, without rucaparib",110% (inactive)
same,viability,"[13]; at 0.0781 µM, OCI-C5x cells, with rucaparib 10 µM, 100% = cells with rucaparib alone",120% (inactive)
same,viability,"[13]; at 0.0781 µM, OCI-C5x cells, without rucaparib",121% (inactive)
same,viability,"[13]; at 0.0781 µM, OCI-P5x cells, with rucaparib 20 µM, 100% = cells with rucaparib alone",104% (inactive)
same,viability,"[13]; at 0.0781 µM, OCI-P5x cells, without rucaparib",102% (inactive)
same,viability,"[13]; at 0.313 µM, OCI-C5x cells, with rucaparib 10 µM, 100% = cells with rucaparib alone",93.6% (active)
same,viability,"[13]; at 0.313 µM, OCI-C5x cells, without rucaparib",124% (inactive)
same,viability,"[13]; at 0.313 µM, OCI-P5x cells, with rucaparib 20 µM, 100% = cells with rucaparib alone",87.5% (active)
same,viability,"[13]; at 0.313 µM, OCI-P5x cells, without rucaparib",92.9% (active)
same,viability,"[13]; at 1.25 µM, OCI-C5x cells, with rucaparib 10 µM, 100% = cells with rucaparib alone",71.8% (active)
same,viability,"[13]; at 1.25 µM, OCI-C5x cells, without rucaparib",80.8% (active)
same,viability,"[13]; at 1.25 µM, OCI-P5x cells, with rucaparib 20 µM, 100% = cells with rucaparib alone",69.7% (active)
same,viability,"[13]; at 1.25 µM, OCI-P5x cells, without rucaparib",51.3% (active)
same,viability,"[13]; at 5 µM, OCI-C5x cells, with rucaparib 10 µM, 100% = cells with rucaparib alone",31.4% (active)
same,viability,"[13]; at 5 µM, OCI-C5x cells, without rucaparib",25.1% (active)
same,viability,"[13]; at 5 µM, OCI-P5x cells, with rucaparib 20 µM, 100% = cells with rucaparib alone",26.6% (active)
same,viability,"[13]; at 5 µM, OCI-P5x cells, without rucaparib",12.2% (active)
COc1cc(O)c2c(c1)C1OC1C[C@H](O)[C@H](O)C(=O)/C=C\C[C@H](C)OC2=O (stereo partly specified),AC50,[1],0.661 µM (active)
same,AC50,[2],0.662 µM (active)
same,AC50,[3],5.9 µM (active)
same,AC50,[4],4.18 µM (active)
same,AC50,[5],0.661 µM (active)
same,AC50,[6],0.934 µM (active)
same,AC50,[7],13.2 µM (active)
same,AC50,[8],4.17 µM (active)
same,IC50,[9],18.6 µM (active)
O=C(O)[C@@H](c1ccc(OCc2ccc3ccccc3n2)cc1)C1CCCC1,outcome,[1],inactive
same,outcome,[2],inactive
same,outcome,[3],inactive
same,outcome,[4],inactive
same,outcome,[5],inactive
same,outcome,[6],inactive
same,outcome,[7],inactive
same,outcome,[8],inactive
same,outcome,[9],inactive
C=C1C(=O)[C@@]23C(CC[C@@H]1[C@H]2O)[C@@]12CO[C@]3(O)[C@@H](O)[C@@H]1C(C)(C)CC[C@@H]2O (stereo partly specified),AC50,[1],9.34 µM (active)
same,AC50,[2],7.43 µM (active)
same,AC50,[3],4.18 µM (active)
same,AC50,[4],2.35 µM (active)
same,AC50,[5],6.61 µM (active)
same,AC50,[6],8.33 µM (active)
same,AC50,[7],3.72 µM (active)
same,AC50,[8],5.9 µM (active)
same,IC50,[9],9.34 µM (active)
COc1cc(CCc2cc(NC(=O)c3ccc(N4C[C@@H](C)N[C@@H](C)C4)cc3)n[nH]2)cc(OC)c1,AC50,[1],0.417 µM (active)
same,AC50,[2],8.33 µM (active)
same,AC50,[3],18.7 µM (active)
same,AC50,[4],16.6 µM (active)
same,AC50,[5],0.235 µM (active)
same,AC50,[6],0.263 µM (active)
same,AC50,[7],23.5 µM (active)
same,AC50,[8],13.2 µM (active)
same,IC50,[9],8.33 µM (active)
Cc1cnc(Nc2ccc(CN3CCOCC3)cc2)nc1Nc1cccc(S(=O)(=O)NC(C)(C)C)c1,AC50,[1],4.17 µM (active)
same,AC50,[2],10.5 µM (active)
same,AC50,[3],11.8 µM (active)
same,AC50,[4],11.8 µM (active)
same,AC50,[5],3.32 µM (active)
same,AC50,[6],3.32 µM (active)
same,AC50,[7],8.33 µM (active)
same,AC50,[8],5.9 µM (active)
same,IC50,[9],3.72 µM (active)
CC(=O)NCC(=O)N1[C@@H]2CC[C@H]1c1ccc(Nc3ncc(C(F)(F)F)c(NC4CCC4)n3)cc12,AC50,[1],0.417 µM (active)
same,AC50,[2],1.66 µM (active)
same,AC50,[3],5.9 µM (active)
same,AC50,[4],1.87 µM (active)
same,AC50,[5],0.661 µM (active)
same,AC50,[6],0.186 µM (active)
same,AC50,[7],2.64 µM (active)
same,AC50,[8],1.86 µM (active)
same,IC50,[9],0.833 µM (active)
